The structures appear in SMILES notation. Inconclusive results are not listed. Where a call stands in place of a potency, no number is given. Calls of active or inactive are those of the source. Calls come from the whole dose curve; as a rule, active = well fitted activation curve with a large enough effect; inconclusive = small, poorly fitted or top-dose-only effect; inactive = flat fitted curve, though single readings scatter.
Potency is the fitted concentration of half-maximal effect.

Chain of Cellular tumor antigen p53 (Homo sapiens) (P04637 whole entry, looked up): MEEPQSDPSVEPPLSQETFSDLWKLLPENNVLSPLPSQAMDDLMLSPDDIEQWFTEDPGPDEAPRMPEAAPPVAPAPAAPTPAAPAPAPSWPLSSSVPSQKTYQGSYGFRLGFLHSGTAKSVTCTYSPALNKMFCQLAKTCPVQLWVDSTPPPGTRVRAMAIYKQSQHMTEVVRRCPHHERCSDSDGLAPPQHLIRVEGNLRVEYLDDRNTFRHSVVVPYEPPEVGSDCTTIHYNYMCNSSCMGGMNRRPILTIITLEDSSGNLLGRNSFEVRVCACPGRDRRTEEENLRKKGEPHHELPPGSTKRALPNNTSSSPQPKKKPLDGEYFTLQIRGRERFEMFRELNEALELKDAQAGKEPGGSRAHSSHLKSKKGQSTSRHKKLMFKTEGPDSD

This assay deals with Cellular tumor antigen p53 (Homo sapiens) (UniProt P04637). Description: Primary qHTS for small molecule compounds that upregulate eGFP-tagged delta133p53alpha (in C-terminal) cells. (AID 2060324). The note with it: NCI-H358 delta133p53alpha-eGFP (C-terminal tag), GFP fluorescence imaging, 24 h; series mostly up to 57.5 µM. The method in brief:
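NCI-H358 cells with doxycycline-inducible D133p53a-eGFP (C-terminal tag), pre-induced 24 h with 100 ng/ml doxycycline, plated 800/well in doxycycline-free medium and treated 24 h at 37 °C with compound titrations. Cells were then fixed and Hoechst-stained, and GFP intensity was read by laser scanning cytometry.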
As for `N[C@H](C(=O)O)[C@H](O)C(=O)O`, the Potency entry was “inactive”. As to `N[C@@H](CCC(=O)N[C@H](CSN=O)C(=O)NCC(=O)O)C(=O)O`, the Potency entry was “inactive”. In the case of `Nc1nc2ccc(Cl)cc2n2c(-c3ccccc3)nnc12`, the Potency result was “inactive”. Then `Cc1ccccc1/C=C/C1=NCCN1`, with “inactive”. In the case of `O=C(O)c1cc([N+](=O)[O-])ccc1NCCCc1ccccc1` it was “inactive”. In the case of `O=C(Nc1ccccc1)c1cc([N+](=O)[O-])ccc1Cl` it was “inactive”.

In the case of `CCCc1nn(C)c2c(=O)[nH]c(-c3cc(S(=O)(=O)N4CCN(C)CC4)ccc3OCC)nc12`, the Potency result is “inactive”. In the case of `CC(C)C[C@H](NC(=O)C1OC1C(=O)O)C(=O)NCCCCN=C(N)N` (stereo not given in full) it was “inactive”. In the case of `O=S(=O)(c1cccc2c(I)cccc12)N1CCCNCC1` it was “inactive”. In the case of `NCCS(=O)O` it was “inactive”. For `CC(C)N(CCC(=O)c1ccc2ccccc2c1)Cc1ccccc1`, the Potency is 23.9 µM (active). Take `CCCCc1ncc(/C=C(\Cc2cccs2)C(=O)O)n1Cc1ccc(C(=O)O)cc1`: the Potency result is “inactive”. On to `CC(C)NC[C@H](O)COc1cccc2[nH]ccc12`, for which the Potency entry was “inactive”.

On to `Cc1cn[nH]c1`, for which the Potency result was “inactive”.

With `N[C@@H](Cn1ccc(=O)c(O)c1)C(=O)O`, the Potency result is “inactive”. For `CCN(CC)CCCC(C)Nc1c2ccc(Cl)cc2nc2ccc(OC)cc12` (stereo not given), the Potency was 26.9 µM (active). In the case of `O=C1C(SCCO)=C(SCCO)C(=O)c2ccccc21` it was 8.49 µM (active). Then `CCCn1c(=O)c2c(ncn2C)n(CCC)c1=O`, with “inactive”; and `CCCN(CC1CC1)c1nc(C)nc(Nc2c(Cl)cc(Cl)cc2Cl)c1Cl`, with “inactive”. In the case of `C[C@@H](O)[C@H]1C(=O)N2C(C(=O)O)=C(SCCN=CN)C[C@H]12` it was “inactive”; in that of `CNCCc1cnc(CCC(c2ccccc2)c2ccccc2)[nH]1`, “inactive”; in that of `CC(C)c1cccc(C(C)C)c1N1C(=O)c2ccc(O)cc2C1=O`, “inactive”.

Turning to `Cc1cc(C(C)(C)C)c(O)c(C)c1CC1=NCCN1`, the Potency entry was “inactive”. As for `COc1ccc2c(c1)CCC1C2CC[C@@]2(C)C1CC[C@@H]2NCCCCCCN1C(=O)C=CC1=O` (stereo not given in full), the Potency entry was “inactive”. In the case of `Nc1ccn([C@H]2CC[C@@H](CO)O2)c(=O)n1` it was “inactive”; in that of `Clc1cccc(Cl)c1NC1=NCCN1`, “inactive”. `O=C(c1ccc(F)cc1)C1CCN(CCn2c(=O)[nH]c3ccccc3c2=O)CC1`: the Potency result is “inactive”. Then `O=C1NCc2c1c1c3ccccc3[nH]c1c1[nH]c3ccccc3c21`, with 30.1 µM (active); and `O=[N+]([O-])c1ccc(CNc2nc(NCc3cccc(C(F)(F)F)c3)nc3nc[nH]c23)cc1`, with “inactive”. For the compound `N=c1ccn2c(n1)O[C@H]1[C@H](O)[C@@H](CO)O[C@H]12`, the Potency entry was “inactive”. In the case of `CSc1ccc2c(c1)N(CCC1CCCCN1C)c1ccccc1S2` (stereo not given) it was “inactive”; in that of `O=C1OC(=O)C2C3CCC(O3)C12` (stereo not given), “inactive”. Then `CNC(=O)[C@H]1O[C@@H](n2cnc3c(NCc4ccc(N)cc4)ncnc32)[C@H](O)[C@@H]1O`, with “inactive”; and `Nc1ccc2c3c(cccc13)C(=O)NC2=O`, with 30.1 µM (active); and `OCC1NCC(O)C(O)C1O` (stereo not given), with “inactive”.

Take `NC1[C@H]2CN(c3nc4c(cc3F)c(=O)c(C(=O)O)cn4-c3ccc(F)cc3F)C[C@@H]12` (stereo not given in full): the Potency entry was “inactive”. In the case of `NCC(O)C1CCCCCCC1` (stereo not given) it was “inactive”. `CCCCCCCCCCCCCCCCCCOC[C@H](COP(=O)([O-])OCC[N+](C)(C)C)OC`: the Potency entry was “inactive”. Regarding `CN1C2CCC1CC(OC(c1ccccc1)c1ccccc1)C2` (stereo not given), the Potency result was “inactive”. `CC(=O)[C@H]1CCC2C3CC=C4C[C@@H](OS(=O)(=O)O)CC[C@]4(C)C3CC[C@@]21C` (stereo not given in full): the Potency entry is “inactive”.

Source of the values: PubChem BioAssay (NCATS).
